Measurements: PubChem BioAssay
“And” between values parts separate entries of the source, which are not always exact repeats. Identical values can stand only once. The source made the active and inactive calls. Cut-off read from the data, not from the text of the source, unless noted: active = inhibition above about 80%; inactive = the rest.

Experiments:
[1] = hESC survival regulators, cell-based (AID 493140; call rule not given here;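 note: cells exposed to compounds for four days before counting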); settings: human embryonic stem cell survival screen; stronger effect = higher value
[2] = liver-stage malaria parasite growth inhibition, primary screen, cell-based, HepG2, luciferase luminescence, HepG2 viability (AID 624349; in the data active = parasite load remaining mostly below about 12%, no sharp cut-off; inactive = mostly above about 10%;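 note: 100% = mean of DMSO negative control wells on the same plate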); settings: P. berghei liver stage in HepG2, luciferase luminescence, concentration not given here; parasite load remaining: stronger effect = lower value; viability: measured here: HepG2 viability without parasites
[3] = sensitizers of A549 cells to miR-34 induction, primary screen, imaging, A549 dox-inducible miR-34, nuclei and caspase counts (AID 1347080;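 active = compounds whose cell count with miR-34 switched on is under 0.7 times the count with it off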); settings: A549 miR-34 inducible, Hoechst nuclei count, 48 h
[4] = survival rescue of mitochondrial mutant cells in low glucose, primary screen, MELAS cybrids, Rieske KO mouse fibroblasts, CellTiter-Glo (AID 1508586;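 active = mean z-score across replicates of 1.96 or higher in either the MELAS or the Rieske mutant cell line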;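 note: z relative to plate mean and SD of compound and empty wells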)
[5] = LFS_MB_P medulloblastoma growth inhibition, cell-based, chromothripsis tumors, cisplatin or BGB combos (AID 1671449); settings: LFS_MB_P medulloblastoma cells;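 note: cells exposed for 96 hours; 0% = vehicle DMSO and 100% = killing by high DMSO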
[6] = HDN33 neuroblastoma growth inhibition, cell-based, chromothripsis tumors, cisplatin or BGB combos (AID 1671450); settings: HDN33 neuroblastoma cells, stronger effect = higher value;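 note: cells exposed to compound for four days; 0% = vehicle DMSO and 100% = cell killing by high DMSO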
[7] = ICB984 medulloblastoma cell growth inhibition, synergistic combos for chromothripsis tumors, cisplatin or BGB combos (AID 1671451; call rule not given here;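 note: cells exposed for 96 hours before readout; 0% = vehicle DMSO and 100% = killing by high DMSO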); settings: ICB984 medulloblastoma cells, drug combinations, stronger effect = higher value
[8] = LFS_MB_1R medulloblastoma cell growth inhibition, synergistic combos for chromothripsis tumors, cisplatin or BGB combos (AID 1671452); settings: LFS_MB_1R medulloblastoma cells, stronger effect = higher value;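 note: cells exposed for 96 hours before readout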
[9] = HTB85 osteosarcoma cell growth inhibition, synergistic combos for chromothripsis tumors, BGB or cisplatin IC20 combos (AID 1671453); settings: HTB85 osteosarcoma cells, drug combinations, stronger effect = higher value;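 note: cells exposed for 96 hours before readout; 0% = vehicle DMSO and 100% = high DMSO killing control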
[10] = CRL2098 osteosarcoma cell growth inhibition, synergistic combos for chromothripsis tumors, BGB or cisplatin IC20 combos (AID 1671454); settings: CRL2098 osteosarcoma cells, drug combinations, stronger effect = higher value;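 note: cells exposed for 96 h before readout; 0% = vehicle DMSO and 100% = killing by high DMSO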
[11] = HD-MB03 medulloblastoma cell growth inhibition, synergistic combos for chromothripsis tumors, BGB or cisplatin IC20 combos (AID 1671455; in the data active = inhibition above about 83%;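 note: 0% = vehicle DMSO and 100% = high DMSO as cytotoxic control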); settings: HD-MB03 medulloblastoma cells, stronger effect = higher value
[12] = UWB1.289 ovarian carcinoma cell growth inhibition, synergistic combos for chromothripsis tumors, BGB or cisplatin combos (AID 1671456); settings: UWB1.289 ovarian carcinoma cells, stronger effect = higher value;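 note: cells exposed to compound for four days; 0% = vehicle DMSO and 100% = killing by high DMSO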
[13] = LFS_MB_2R medulloblastoma cell growth inhibition, synergistic combos for chromothripsis tumors, cisplatin combos (AID 1671457); settings: LFS_MB_2R medulloblastoma cells, stronger effect = higher value;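 note: cells exposed to compound for four days before readout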
[14] = MDA-MB-436 breast carcinoma cell growth inhibition, synergistic combos for chromothripsis tumors, BGB or cisplatin combos (AID 1671458; call rule not given here;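 note: cells exposed for 96 hours; 0% = vehicle DMSO and 100% = killing by high DMSO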); settings: MDA-MB-436 breast carcinoma growth inhibition, drug combinations, stronger effect = higher value
[15] = UWB1.289_BRCA1 ovarian cancer growth, cell-based, BGB or cisplatin combinations (AID 1671459); settings: UWB1.289 BRCA1 ovarian carcinoma, drug combinations, stronger effect = higher value
[16] = human astrocyte viability loss, single and combined drugs, cytotoxicity control for chromothriptic childhood tumor combination screen, cell-based, BGB or cisplatin IC20 combos (AID 1671460); settings: Human astrocytes, drug combinations, stronger effect = higher value;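 note: cells exposed to compounds for 96 hours before viability readout; 0% = vehicle and 100% = killing control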
[17] = growth inhibition of BT084 medulloblastoma cells, cell-based, ICGC_MB145, cisplatin and BGB IC40 combos (AID 1671461); settings: drug combinations, stronger effect = higher value;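 note: cells exposed to drugs for 96 hours; 0% = vehicle DMSO and 100% = high DMSO full killing control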
[18] = growth inhibition of RCMB18 medulloblastoma cells, cell-based, cisplatin and BGB IC40 combos (AID 1671462); settings: stronger effect = higher value;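 note: cells exposed to compound for four days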
[19] = growth inhibition of CRL1545 osteosarcoma cells, cell-based, cisplatin and BGB IC20 combos (AID 1671464); settings: stronger effect = higher value;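 note: cells exposed to compound for 96 hours before readout; 0% = vehicle DMSO and 100% = high DMSO killing control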
[20] = measured here: combination with BGB IC40, at 0.05 µM
[21] = measured here: with BGB IC20 combination, at 0.5 µM
[22] = measured here: with cisplatin IC20 combination, at 0.5 µM
[23] = measured here: combination with cisplatin, at 0.5 µM
[24] = measured here: combination with cisplatin, at 5 µM

## Nc1nc2n[nH]nc2c(=O)[nH]1
[1]
  survival: 1.83 (inactive)
[2]
  parasite load remaining: 236% (inactive) and 549% (inactive)
  viability: 41.1% and 96.1%
[3]; stronger effect = lower value, cell number ratio, induced over uninduced
  fold change: 0.89 (inactive) and 0.844 (inactive)
[3]; measured here: relative caspase fold change +Dox/-Dox
  fold change: 1.24 and 2.05
[3]; measured here: total cells with miR-34 induction, stronger effect = lower value
  cell count: 3000 and 5470
[3]; measured here: total cells without miR-34 induction
  cell count: 3360 and 6490
[4]; MELAS cybrid survival, CellTiter-Glo 48 h, stronger effect = higher value
  z-score: -0.244 (inactive) and -0.54 (inactive)
[4]; Rieske KO mouse fibroblast survival, CellTiter-Glo 72 h
  z-score: -0.138 and -0.665
[5]; at 0.5 µM, stronger effect = higher value
  inhibition: -21.3% (inactive)
[5]; measured here: combination with BGB IC20, at 0.005 µM
  inhibition: -4.53%
[5]; measured here: combination with BGB IC40, at 0.005 µM
  inhibition: -37%
[5]; [20]
  inhibition: -34.6%
[5]; measured here: combination with cisplatin, at 0.5 µM, stronger effect = higher value
  inhibition: -31.1%
[5]; measured here: combination with cisplatin, at 5 µM, stronger effect = higher value
  inhibition: 8.39%
[6]; BGB combo, at 5 µM
  inhibition: 20.7%
[6]; at 0.5 µM
  inhibition: -10.2% (inactive)
[6]; cisplatin combo, at 5 µM
  inhibition: 6.45%
[6]; [21]
  inhibition: -12.8%
[6]; [22]
  inhibition: -5.82%
[6]; single agent, at 5 µM
  inhibition: 42.1%
[7]; BGB IC20 combo, at 0.005 µM
  inhibition: -1.82%
[7]; BGB IC40 combo, at 0.005 µM
  inhibition: -9.06%
[7]; BGB IC40 combo, at 0.05 µM
  inhibition: 29.3%
[7]; at 0.5 µM
  inhibition: -25% (inactive)
[7]; cisplatin combo, at 0.05 µM
  inhibition: 27.3%
[7]; cisplatin combo, at 0.5 µM
  inhibition: -32.9%
[7]; cisplatin combo, at 5 µM
  inhibition: -42%
[7]; measured here: 5 uM single agent, at 5 µM
  inhibition: -12.8%
[8]; at 0.5 µM
  inhibition: -9.31% (inactive)
[8]; [20]
  inhibition: -15.8%
[8]; [23]
  inhibition: -8.27%
[8]; [24]
  inhibition: 12.9%
[9]; at 0.5 µM
  inhibition: -22.9% (inactive)
[9]; measured here: with BGB IC20, at 0.5 µM
  inhibition: -34.4%
[9]; measured here: with BGB IC20, at 5 µM
  inhibition: 1.91%
[9]; measured here: with cisplatin IC20, at 0.5 µM
  inhibition: -27.1%
[9]; measured here: with cisplatin IC20, at 5 µM
  inhibition: -19.1%
[9]; single agent, at 5 µM
  inhibition: 1.86%
[10]; at 0.5 µM
  inhibition: -27.1% (inactive)
[10]; measured here: combination with BGB at IC20, at 0.5 µM
  inhibition: -20.7%
[10]; measured here: combination with cisplatin at IC20, at 0.5 µM
  inhibition: -21.9%
[11]; at 0.5 µM
  inhibition: 19.3% (inactive)
[11]; measured here: combo with BGB at IC20, at 0.5 µM
  inhibition: 16.1%
[11]; measured here: combo with cisplatin at IC20, at 0.5 µM
  inhibition: 19.7%
[12]; at 0.5 µM
  inhibition: 32.6% (inactive)
[12]; measured here: inhibition with BGB combination, at 0.05 µM
  inhibition: -18.7%
[12]; measured here: inhibition with cisplatin combination, at 0.05 µM
  inhibition: 7.62%
[13]; at 0.5 µM
  inhibition: -9.15% (inactive)
[13]; [23]
  inhibition: -13.8%
[13]; [24]
  inhibition: -35.4%
[14]; at 0.5 µM
  inhibition: -11.4% (inactive)
[14]; measured here: BGB combination, at 0.5 µM
  inhibition: -12.2%
[14]; measured here: BGB combination, at 5 µM
  inhibition: -5.12%
[14]; measured here: cisplatin combination, at 0.5 µM
  inhibition: -17.5%
[14]; measured here: cisplatin combination, at 5 µM
  inhibition: 11.7%
[15]; BGB combination, concentration series, at 5 µM
  inhibition: 85.1%
[15]; at 0.5 µM
  inhibition: 38.3% (inactive)
[15]; cisplatin combination, concentration series, at 5 µM
  inhibition: 92.1%
[16]; at 0.5 µM
  inhibition: 3.68% (inactive)
[16]; measured here: combo with BGB IC20, at 0.5 µM
  inhibition: 0.254%
[16]; measured here: combo with cisplatin IC20, at 0.5 µM
  inhibition: 6.71%
[17]; at 0.5 µM
  inhibition: -32% (inactive)
[17]; cisplatin combination, at 0.5 µM
  inhibition: -3.22%
[17]; cisplatin combination, at 5 µM
  inhibition: 22.6%
[17]; measured here: BGB IC40 combination 0.05 uM, at 0.05 µM
  inhibition: -14%
[17]; single agent, at 5 µM
  inhibition: 6.12%
[18]; at 0.5 µM
  inhibition: -14.7% (inactive)
[18]; cisplatin combo, at 5 µM
  inhibition: 33.1%
[18]; measured here: BGB IC40 combination, at 0.05 µM
  inhibition: -43.3%
[18]; [23]
  inhibition: 3.47%
[18]; single agent, at 5 µM
  inhibition: 22.1%
[19]; at 0.5 µM
  inhibition: -20.1% (inactive)
[19]; [21]
  inhibition: -2.71%
[19]; [22]
  inhibition: -31.6%
[19]; single agent, at 0.05 µM
  inhibition: -28.1%
[19]; single agent, at 5 µM
  inhibition: 32.5%
